# TLR9-MyD88 inh – inhibitors of TLR9-MyD88 association in cells, primary screen, cell-based, CHO, BLA complementation, fluorescence; CCF4 FRET ratio; inhibition, % at 4.98 µM; 340,000 compounds, 0.21% hits; AID 504734, 2011;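 active = inhibition above the mean over all tested compounds plus 3 SD, cut at about 21% in these data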;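 also: 0% = DMSO only wells and 100% = clavulanate BLA inhibitor control wells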
# m5-HT2A agonist – mouse Htr2a agonists via beta-arrestin recruitment, primary screen, cell-based, luminescence. CHO-K1 mHTR2A beta-arrestin complementation; percent of 30 µM serotonin response. activation, % at 7.6 µM. 360,000 compounds, 0.66% hits. AID 624169, 2012;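 active = activation above a run cutoff, the mean activation of all tested compounds plus 3 SD, cut at about 14% in these data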;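 also: 0% = plate median of compound wells and 100% = 30 µM serotonin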
# TMEM16A inh – TMEM16A chloride channel inhibitors, primary screen, cell-based, HTS; 310,000 compounds, 1.2% hits; HEK293 TMEM16A/YFP iodide influx fluorescence, ionomycin; normalized B-score (activity score, 25-100; higher = stronger inhibition) at 10 µM; Anoctamin-1 (Mus musculus), Q8BHY3;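 active = ratio plate-corrected score three or more library SD toward inhibition, starting fluorescence score within five deviations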;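 also: score derived from kinetic fluorescence span divided by baseline fluorescence per well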
# Target sequence (Q8BHY3 whole entry, looked up): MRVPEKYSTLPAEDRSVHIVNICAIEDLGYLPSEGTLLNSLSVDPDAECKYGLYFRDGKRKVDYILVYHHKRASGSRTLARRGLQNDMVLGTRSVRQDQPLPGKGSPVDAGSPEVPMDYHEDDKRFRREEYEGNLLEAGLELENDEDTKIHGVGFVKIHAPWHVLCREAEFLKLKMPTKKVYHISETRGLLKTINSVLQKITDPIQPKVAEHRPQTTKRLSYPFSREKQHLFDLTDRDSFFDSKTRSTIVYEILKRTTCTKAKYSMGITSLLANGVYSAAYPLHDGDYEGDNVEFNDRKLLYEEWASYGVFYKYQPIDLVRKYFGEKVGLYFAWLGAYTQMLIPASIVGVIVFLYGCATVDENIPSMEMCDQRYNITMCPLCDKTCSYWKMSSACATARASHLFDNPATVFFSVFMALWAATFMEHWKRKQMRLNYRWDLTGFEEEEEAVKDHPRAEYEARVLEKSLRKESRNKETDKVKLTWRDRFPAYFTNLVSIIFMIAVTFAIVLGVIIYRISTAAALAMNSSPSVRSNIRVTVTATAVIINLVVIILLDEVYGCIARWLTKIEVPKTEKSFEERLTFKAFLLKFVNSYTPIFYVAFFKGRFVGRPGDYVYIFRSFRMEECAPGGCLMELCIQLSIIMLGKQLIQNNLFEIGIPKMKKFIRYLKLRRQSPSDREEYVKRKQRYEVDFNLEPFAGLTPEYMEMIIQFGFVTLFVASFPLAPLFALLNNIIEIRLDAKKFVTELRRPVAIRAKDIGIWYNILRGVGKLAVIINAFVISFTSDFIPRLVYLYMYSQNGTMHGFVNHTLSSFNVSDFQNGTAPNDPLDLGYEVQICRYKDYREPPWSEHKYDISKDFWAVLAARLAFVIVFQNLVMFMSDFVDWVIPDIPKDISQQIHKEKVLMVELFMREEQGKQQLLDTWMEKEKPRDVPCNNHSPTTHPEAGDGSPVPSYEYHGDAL
# NOD2-RIPK2 inh – NOD2-RIPK2 binding disruptors in cells, primary screen, fluorescence, CHO cells, BLA complementation; Receptor-interacting serine/threonine-protein kinase 2 (Homo sapiens), O43353; CCF4 ratio; inhibition, % at 4.98 µM; 360,000 compounds, 0.38% hits; AID 624267, 2012; in the data active = inhibition above about 21%;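 also: 0% = vehicle only and 100% = reference blocker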
# ANO1 activ – TMEM16A chloride channel activators or potentiators, primary screen, cell-based, HTS; B-score at 10 µM; Anoctamin-1 (Mus musculus), Q8BHY3; HEK293 TMEM16A/YFP-H148Q/I152L, iodide quench fluorescence; stronger effect = lower value; 340,000 compounds, 0.3% hits; AID 623877, 2012;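 active = fluorescence-ratio B-score plate-corrected deviation score at least 3 library SD below zero, with starting fluorescence score within 5 deviations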;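 also: channel opened by trigger with iodide after compound preincubation; score built on the fluorescence ratio of max minus min over baseline; more negative score means more quench and so TMEM16A activation or potentiation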
# TLR4 MyD88 comp – inhibitors of TLR4-MyD88 association in cells, primary screen, cell-based, HeLa CL3-4, BLA complementation, FRET ratio; HeLa CL3-4 TLR4/MyD88 BLA complementation; inhibition, % at 8.4 µM; 200,000 compounds, 0.18% hits; in the data active = inhibition above about 25%;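 also: 0% = vehicle and 100% = reference inhibitor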
# TMEM16A reconf – TMEM16A chloride channel inhibitors, confirmation, cell-based, re-confirmation | shares compounds with TMEM16A inh | HEK293 TMEM16A/YFP-H148Q, iodide quench fluorescence; ionomycin added to raise cell calcium | inhibition, % at 10 µM | 2,300 compounds, 39% hits | AID 652189, 2013;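 active = mean duplicate percent inhibition, scaled so buffer wells are 0 and the reference blocker 100, over three buffer SD above buffer mean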
# HEK293 Ca mobil – calcium mobilization in TMEM16A/YFP HEK293 cells, confirmation, counter-screen for TMEM16A inhibitor project | shares compounds with TMEM16A inh | calcium response (% of ionomycin), % at 10 µM | AID 652231, 2013 | 2,300 compounds, 2% hits | Fluo4 calcium mobilization;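 active = duplicate-averaged calcium signal over 20% of the ionomycin maximum, relative to buffer baseline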;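 also: each well's signal is peak minus trough fluorescence divided by its pre-addition baseline; 0% = buffer wells and 100% = ionomycin wells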
# YFP-HEK293 quench – iodide YFP quench changes in parental YFP-HEK293, counter-screen for TMEM16A inhibitor project, cell-based; YFP ratio F(max-min)/F0 at 10 µM; AID 652233, 2013; 2,300 tested, under 10 active; ionomycin; shares compounds with TMEM16A inh;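 active = yellow fluorescent protein signal ratio exceeding the buffer control mean by over 5 SD of those controls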;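 also: ratio is mean of duplicate wells from kinetic YFP trace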
# ClC-1 rat inh – ClC-1 chloride channel inhibition, selectivity assay for TMEM16A inhibitor project, cell-based, voltage-dependent ClC-1; shares compounds with TMEM16A inh; CHO ClC-1-YFP, iodide influx fluorescence quench; iodide control reads 0, buffer control 100; ratio percent, % at 10 µM; 2,300 tested, under 10 active; AID 652236, 2013;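 active = duplicate-mean ratio percent above the mean of iodide-only control wells, which defines zero, plus 5 of their SD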;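 also: higher percent means stronger block of ClC-1 iodide influx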
# An asterisk follows results filed as active; i = inactive; . = not tested or not shown. Sampled rows, rich in hits. Any-hit rate of the full collection: about 2.4%.
SMILES,TLR9-MyD88 inh,m5-HT2A agonist,TMEM16A inh,NOD2-RIPK2 inh,ANO1 activ,TLR4 MyD88 comp,TMEM16A reconf,HEK293 Ca mobil,YFP-HEK293 quench,ClC-1 rat inh
CCCCOc1ccc2ccccc2c1C=O,11.1,4.7,i,4.8,i,-13.0,.,.,.,.
COc1ccccc1C1(O)CCN(CC(=O)Nc2nc(-c3ccccc3)cs2)CC1,4.1,-2.7,100*,2.6,i,-10.7,23.0%*,i,-0.729,-2.0
O=C(CCC(=O)NC12CC3CC(CC(C3)C1)C2)NC1CCCCC1,-17.9,4.5,i,-11.0,i,.,.,.,.,.
Cc1cc(C)cc(Nc2ncc3c(n2)CC(c2ccco2)CC3=O)c1 (configuration not stated),0.7,1.3,i,5.6,i,-3.2,.,.,.,.
COc1cc(OC)cc(Oc2ccc(S(=O)(=O)N3CCCCC3)cc2[N+](=O)[O-])c1,-10.3,-6.7,i,-4.9,i,.,.,.,.,.
CCOC(=O)C1=CC[C@H]2c3c(c4ccccc4n3C)C(=O)C1N2C,3.8,2.7,.,-5.8,i,.,.,.,.,.
CCCCn1c(SCC(=O)N(C)C)nnc1-c1ccncc1,-8.4,0.0,i,5.2,i,2.1,.,.,.,.
COc1ccc(Cc2noc(CN3CCN(c4ccc(Cl)cn4)CC3)n2)cc1OC,3.5,-3.8,100*,-11.8,i,0.6,27.5%*,i,-0.991,5.5
O=C(O)CCCN1C(=O)/C(=C\c2ccccc2OCc2ccccc2)SC1=S,-5.1,9.6,25*,-0.2,i,.,i,i,-1.21,-34.5
O=C(Nc1ccc(Cl)cc1)NC1CCCCC1Cc1ccco1 (configuration not stated),-1.9,-5.2,100*,-10.3,i,5.1,42.5%*,i,-1.3,-12.0
COC(=O)c1ccc(CNC(=O)COC(=O)CC23CC4CC(CC(Br)(C4)C2)C3)cc1,3.1,-4.3,25*,-9.4,i,10.1,i,i,-0.921,-11.5
CC(C)c1noc2ncc(C(=O)c3cc(Cl)cc(Cl)c3O)cc12,5.1,6.6,25*,-10.1,i,-0.9,32.5%*,i,-0.882,-3.5
O=C(Cc1ccc(F)cc1)NCc1cccnc1,-8.2,0.3,i,12.2,i,-7.7,.,.,.,.
Clc1ccc(Cc2ccc(SCc3ccccc3)nn2)c(Cl)c1,-1.8,-0.2,25*,-9.8,i,-6.3,i,i,-1.3,-13.0
CCC1(CC)C(=O)N(C)C(=O)NC1=Nc1ccc(OC)cc1,1.7,-1.6,i,-4.1,i,-5.2,.,.,.,.
S=C(NCC1CCCCC1)Nc1ccc(Oc2ccccc2)cc1,-3.2,-5.3,100*,1.4,i,2.6,20.0%*,i,-1.26,-20.5
Cc1nc2ccc(NC(=O)c3cccc(C(F)(F)F)c3)cc2o1,-4.5,3.0,i,-20.1,i,0.6,.,.,.,.
Cc1cc(OCC(=O)Nc2ccc(Br)cc2)cc2c1C(=O)CC(C)(C)O2,.,3.5,100*,-4.5,i,.,21.5%*,i,-0.784,-23.5
Cc1ccc(NC(=O)CN(C)C(=O)Nc2ccc(C)cc2)cc1,-9.6,0.1,i,-9.1,i,.,.,.,.,.
CCN(CC)S(=O)(=O)c1ccc(NC(=O)c2ccc(CN3CCOCC3)cc2)cc1,-3.9,-4.7,100*,-4.0,i,15.1,29.5%*,i,-1.1,-7.5
CC(=O)N(/N=C1\Sc2ccccc2C1=O)c1cccc(C)c1,-1.4,-3.3,i,-1.6,i,-8.7,i,i,-1.14,-15.5
Cc1ccc(S(=O)(=O)c2nc(-c3cccs3)oc2NCCCN(C)C)cc1,4.4,1.8,i,-8.4,i,13.6,.,.,.,.
Cc1ccc(C(=O)OCC(=O)Nc2ccccc2Sc2ccccc2)cc1C,-3.6,-1.1,i,-1.9,i,3.6,.,.,.,.
O=C(Oc1ccccc1)c1ccccc1OS(=O)(=O)c1ccccc1,3.0,-9.2,100*,4.8,i,-18.9,i,i,-1.43,-2.5
CC(C)(C)N(Cc1ccccc1)C(=O)COC(=O)Cn1[nH]c(=O)c2ccccc2c1=O,5.8,1.0,.,0.6,.,.,.,.,.,.
SMILES,TLR9-MyD88 inh,m5-HT2A agonist,TMEM16A inh,NOD2-RIPK2 inh,ANO1 activ,TLR4 MyD88 comp,TMEM16A reconf,HEK293 Ca mobil,YFP-HEK293 quench,ClC-1 rat inh
COc1cc(C2c3c(oc4ccccc4c3=O)C(=O)N2Cc2ccco2)ccc1O (configuration not stated),1.4,10.6,25*,-2.9,i,-1.2,i,i,-0.898,-3.5
CCCCNC(=O)c1sc(=S)n2c1[nH]c(=O)c1ccccc12,-1.2,3.7,100*,-8.3,i,-1.3,56.5%*,i,-0.93,-25.0
Cc1csc(=O)n1CC(=O)OC(C)C(=O)Nc1ccc(F)c(F)c1F (configuration not stated),-4.8,1.9,i,1.6,i,.,.,.,.,.
Cc1ccc(S(=O)(=O)Nc2cccc(-n3cnnn3)c2)cc1C(=O)O,-13.0,6.0,i,4.3,i,.,.,.,.,.
Cc1ccc(/C=C/C(=O)N2CCN(S(=O)(=O)c3c(C)c(C)cc(C)c3C)CC2)o1,3.7,-0.8,i,-7.6,i,17.0,.,.,.,.
COC(=O)c1cc(NC(=O)C(C)c2ccc(CC(C)C)cc2)ccc1O (configuration not stated),.,-3.7,25*,-7.2,i,19.3,21.5%*,i,-0.94,-9.0

# Screening results deposited in PubChem BioAssay by several laboratories.
